ERa coact inh = blocks coactivator binding to human estrogen receptor alpha | actives 1.7% (n = 86,000) | P03372 | TR-FRET ER-alpha LBD / SRC-1 peptide, estradiol-bound | inhibition, % at 25.6 µM; in the data active means inhibition above about 50%;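 further: 0% = receptor plus peptide control and 100% = peptide only without receptor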
ERb coact inh = ER-beta (human) coactivator binding inhibition | Q92731 | TR-FRET ER-beta LBD / SRC1-Cy5 peptide binding; receptor agonist-loaded with 1 µM estradiol | inhibition, % at 25.6 µM | actives 1.3% (n = 86,000) | AID 633;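 active means compounds whose percent inhibition of the receptor-coactivator binding signal exceeds about 50% in the single-dose screen, limit read from the data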;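 further: 0% = receptor plus peptide wells without compound and 100% = peptide-only wells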
Target sequence (Q92731 whole entry, looked up, the tested form may be a part): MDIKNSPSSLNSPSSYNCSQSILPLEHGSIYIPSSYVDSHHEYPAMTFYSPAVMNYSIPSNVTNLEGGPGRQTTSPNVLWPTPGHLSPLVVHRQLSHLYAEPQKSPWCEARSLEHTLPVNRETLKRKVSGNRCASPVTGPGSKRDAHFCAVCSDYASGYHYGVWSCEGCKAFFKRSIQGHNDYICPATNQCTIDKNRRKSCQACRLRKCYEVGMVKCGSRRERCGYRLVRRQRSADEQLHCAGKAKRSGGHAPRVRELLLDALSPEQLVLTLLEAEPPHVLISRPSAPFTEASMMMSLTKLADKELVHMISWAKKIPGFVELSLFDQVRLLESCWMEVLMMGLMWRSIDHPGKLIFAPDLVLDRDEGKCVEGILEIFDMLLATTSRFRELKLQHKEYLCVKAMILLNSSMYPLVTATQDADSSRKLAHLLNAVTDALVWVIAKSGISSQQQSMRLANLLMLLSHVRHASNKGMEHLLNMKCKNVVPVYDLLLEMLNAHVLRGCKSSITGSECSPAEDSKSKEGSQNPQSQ
Candida biofilm = kills Candida albicans biofilms; inhibition, % at 6 µM; actives 0.14% (n = 85,000); C. albicans biofilm + clotrimazole, Alamar Blue;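 active means inhibition above 20%; inactive means inhibition below 20%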;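 further: preformed 24 hr biofilms exposed to compound for 48 hr; 0% = biofilm without compound and 100% = blank killed by clotrimazole plus chlorhexidine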
Smad3 inh = blocks human Smad3 binding to FoxH1 peptide; P84022; TR-FRET Smad3/Dy647-FoxH1 peptide binding, europium anti-His; inhibition, % at 25 µM; actives 0.29% (n = 88,000);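 active means compounds that reduce the energy-transfer binding signal between the protein and its labelled peptide by more than half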;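 further: 0% = Smad3 plus labelled peptide maximal FRET and 100% = peptide-only background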
ERa coact pot = enhances coactivator binding to human estrogen receptor alpha. P03372. TR-FRET ERalpha-LBD/SRC-Cy5 coactivator binding, 2 h; 100 = basal binding, no effect. coactivator binding (% of control), % at 25.6 µM. actives 1.3% (n = 86,000). AID 639; in the data active means activity above about 200%;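 further: binding measured in presence of low estradiol as agonist stimulus; 0% = peptide alone without receptor and 100% = receptor with peptide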
Numbers without * were called inactive; . = no result shown; + = active, no number; [ ] = dose if it differs, or a comment. An excerpt weighted towards active compounds, which were near 3.8% of everything screened.

SMILES	ERa coact inh	ERb coact inh	Candida biofilm	Smad3 inh	ERa coact pot
COc1ccccc1NCCC(=O)OCC(=O)Nc1ccc(Cl)cn1	4	13	8	1	102
COc1ccc(/C=N/NC(=O)O)cc1	.	.	.	12	.
COc1ccc(-c2nnc(SCC(=O)Nc3sc4c(c3C#N)CCCC4)n2-c2ccccc2)cc1	5	6	11	17	230*[fluorescence artefact?]
COc1ccc(NC(=S)NCc2ccco2)c(OC)c1	-2	-9	-3	-3	77
CCOC(=O)c1sc(C)c2c(=O)n(CCCN3CCOCC3)cnc12	0	-8	7	10	116
O=C(O)CCc1ccc(-c2ccccc2)[nH]1	.	.	.	1	.
CCC(C)c1ccc2oc(-c3ccc(NC(=O)Cn4cnc5c(=O)n(C)c(=O)n(C)c54)cc3)nc2c1 (centres undefined)	72*[fluorescence artefact?]	43	2	6	99
COC(=O)c1cc(NC(=O)c2ccc(Cn3cc(Cl)cn3)o2)cc(C(=O)OC)c1	58*[fluorescence artefact?]	28	8	4	100
Cc1[nH]c2ccccc2c1-c1cc(-c2cc(-c3c(C)[nH]c4ccccc34)on2)no1	.	.	.	3	.
O=C(COC(=O)CCCN1C(=O)c2ccccc2C1=O)Nc1ncc(Cl)cc1Cl	69*[fluorescence artefact?]	58*[fluorescence artefact?]	9	7	48
COc1cc(S(=O)(=O)NC(C)C)ccc1Cl	65*[fluorescence artefact?]	2	7	6	89
Cc1cc2nc(C)n(CCCNC(=O)Nc3cccc4ccccc34)c2cc1C	51*[fluorescence artefact?]	33	2	2	96
COc1ccc(Oc2nc3c(c(=O)n(C)c(=O)n3C)n2Cc2ccccc2)cc1	2	1	6	16	208*[fluorescence artefact?]
Cc1ccn2c(CCc3nnc4cc(C)ccn34)nnc2c1	.	.	.	-3	.
O=S(=O)(c1cccc(C(F)(F)F)c1)N1c2ccccc2-n2cccc2[C@H]1c1cccnc1	.	.	.	31	.
O=C(NCc1ccco1)c1cccc(NC(=O)c2ccccc2)c1	-7	8	5	6	109
CCCc1[nH]nc2c1C(c1ccc(OC(=O)N3CCOCC3)c(OC)c1)C(C#N)=C(N)O2 (centres undefined)	2	-3	3	4	117
COc1ccc2nc(SCc3cccnc3)c(C#N)cc2c1	2	1	10	-1	202*[fluorescence artefact?]
O=C(c1cc2ccccc2oc1=O)N(Cc1cccs1)Cc1cccs1	-4	-2	11	1	113
CCC(=O)Nc1ncnc2ncn(C(=O)CC)c12	.	.	.	1	.
Cc1ccc(NC(=O)Cc2nnc(SCC(=O)c3ccc(Br)cc3)n2C)cc1	4	19	6	24	201*[fluorescence artefact?]
O=C(CN1C(=O)NC(Cc2ccccc2)C1=O)Nc1ccc(F)cc1 (centres undefined)	-1	-9	10	5	103
Oc1oc(-c2ccccc2)nc1C=Nc1ccccc1	-15	-19	0	-10	118
COCCCn1c(Cc2csc(Nc3ccccc3)n2)nnc1SCC(N)=O	-8	-2	3	15	121
Cc1nc(CSc2nc3[nH]ncc3c(=O)n2-c2ccccc2)cs1	1	15	8	-14	87
SMILES	ERa coact inh	ERb coact inh	Candida biofilm	Smad3 inh	ERa coact pot
CCN=C1SC(CC(=O)NC(C)C)C(=O)N1CC (centres undefined)	3	-26	5	-3	853*[fluorescence artefact?]
c1ccc(CSc2ncnc3c2oc2ccccc23)cc1	26	12	2	24	107
CCn1c(CNc2nc3ccccc3n2C(C)C)nc2ccccc21	-3	-6	1	-10	107
O=C1NC(Cc2c[nH]c3ccccc23)C(=O)N1CCOc1ccccc1 (centres undefined)	-6	-4	-3	7	120
CC(C)c1nc2sc3c(SCC(=O)NCc4ccco4)ncnc3c2c2c1CCC2	11	12	2	-9	+[fluorescence artefact?]
COC(=O)c1ccc(NC(=O)c2sc3nc(-c4ccccc4)cn3c2C)cc1	39	43	3	1	537*[fluorescence artefact?]
COc1ccc(-c2nn(C)c(=O)c3ccccc23)cc1NC(=O)Cn1nc(C)c2ccccc2c1=O	63*	50*[fluorescence artefact?]	5	-8	287*[fluorescence artefact?]
CCCCCCN1CC(O)=C(c2nc3ccccc3[nH]2)C1=N	61*[fluorescence artefact?]	46	5	2	244*[fluorescence artefact?]
CSc1nc(-c2ccccc2)nc2[nH]ccc(=O)c12	52*[fluorescence artefact?]	25	5	-6	317*
Cn1c(=O)c2c(nc(CN3CCN(Cc4ccccc4)CC3)n2Cc2ccccc2)n(C)c1=O	-3	-7	20*	-4	98

High-throughput results from PubChem.
